Compound activity as filed in PubChem BioAssay.
A selection: hits, their analogues and other compounds. The true share with any hit is near 3.8%.
S2 tox – cell viability loss in ATXN counter-screen. S2 cells (HEK-293 line with an ATXN2-luciferase reporter) viability, CellTiter-Fluor protease fluorescence, 24 h. Potency, µM (highest dose often 56.7 µM), actives largely listed as cytotoxic. 400,000 compounds, 0.49% hits. AID 651635; further: nearly all actives have a fitted effect of over 40% in size
ATXN2 expr inh – ATXN2 expression inhibition. HEK-293 ATXN2-luciferase reporter, luminescence, 24 h. Potency, µM (highest dose often 57 µM), without a hit: at the top dose activity change, negative = inhibition, most hits filed as inhibitors. 360,000 compounds, 0.72% hits. AID 1745845; further: on the % scale 0 is the no-effect control and ±100 the full control effect; nearly all actives have a fitted effect of over 55% in size
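qHTS (up to 57 uM final) was run with 24 h compound exposure of reporter cells at 37 °C. Each well was multiplexed: SteadyGlo luminescence measured ATXN2-luciferase expression after a fluorogenic Gly-Phe-AFC viability readout (25 uM final).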
A549 tox-1 – counter-screen for Nrf2 inhibitors: cytotoxicity in A549 cells | Potency, µM (top dose mostly 46 µM), inactives show at the highest dose activity change, negative = cytotoxicity, most hits filed as inhibitors | A549 ARE-Fluc cells, CellTiter-Fluor viability, 18-24 h | AID 504648 | 390,000 compounds, 0.16% hits; further: on the % scale 0 is the no-effect control and ±100 the full control effect
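A549 ARE-Fluc cells in 5% FBS OPTI-MEM, 5000 cells/well, rested 2 h then exposed to compounds in concentration-response for 18-24 h at 37 °C. Viability by CellTiter-Fluor fluorescence (Ex 405/Em 525) after 30 min; luciferase luminescence (BugLite, 15 min, RT) read afterwards.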
TGFb SMAD3 inh – inhibitors of TGF-b signaling. HepG2 CAGA-GFP TGF-b/SMAD3 reporter, GFP fluorescence, 18 h; TGF-beta stimulated, 500 pg/mL final. Potency, µM (titrated, usually from 46.1 µM), inactives show at the highest dose activity, negative = inhibition, usual class: inhibitors. 410,000 compounds, 1.2% hits. AID 588855; further: on the % scale 0 is the no-effect control and ±100 the full control effect; nearly all actives have a fitted effect of over 65% in size
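Smad-responsive CAGA-GFP expression was quantified in HEPG2 cells exposed to compounds and 500 pg/mL final TGF-beta for 18 h at 37 degrees C; unstimulated wells defined full inhibition.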
Nrf2 block – inhibitors of Nrf2 signaling; A549 ARE-Fluc reporter, luciferase luminescence, 18-24 h; Potency, µM (series often up to 46 µM), without a hit: top-dose activity change, negative = inhibition, most hits filed as inhibitors; 360,000 compounds, 2.1% hits; AID 504444; further: on the % scale 0 is the no-effect control and ±100 the full control effect; nearly all actives have a fitted effect of over 60% in size
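Quantitative HTS in A549 cells stably bearing an antioxidant response element-firefly luciferase construct. Inhibition of Nrf2-driven transcription was scored by luminescence after 18-24 h of compound exposure at 37 °C.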
HepG2 tox – counter-screen for TGF-b inhibitors: cytotoxicity in HepG2 cells; Potency, µM (doses to about 46.1 µM), for the others: at the top dose activity change, negative = cytotoxicity, usual class: cytotoxic; HepG2 CAGA-GFP viability, ATP luminescence, 18 h; AID 588856; 410,000 compounds, 0.76% hits
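HepG2 CAGA-GFP cells (1000/well, DMEM with 1% FBS) received compound, then TGF-beta at 500 pg/mL final, and were incubated 18 hours at 37 degrees C. Viability was read by CellTiter-Glo luminescence. Media-only wells were set as complete cell-killing and DMSO as no toxicity.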
FLuc enzyme inh – blocks purified firefly luciferase in Nrf2 counterscreen | shares compounds with Nrf2 block | purified firefly luciferase, luminescence inhibition | Potency, µM (titrated, usually from 57.5 µM), for inactives: top-dose activity change, negative = inhibition, most hits filed as inhibitors | 1,400 compounds, 4% hits | AID 720522; further: on the % scale 0 is the no-effect control and ±100 the full control effect; nearly all actives have a fitted effect of over 65% in size
Target sequence (P08659 whole entry, looked up): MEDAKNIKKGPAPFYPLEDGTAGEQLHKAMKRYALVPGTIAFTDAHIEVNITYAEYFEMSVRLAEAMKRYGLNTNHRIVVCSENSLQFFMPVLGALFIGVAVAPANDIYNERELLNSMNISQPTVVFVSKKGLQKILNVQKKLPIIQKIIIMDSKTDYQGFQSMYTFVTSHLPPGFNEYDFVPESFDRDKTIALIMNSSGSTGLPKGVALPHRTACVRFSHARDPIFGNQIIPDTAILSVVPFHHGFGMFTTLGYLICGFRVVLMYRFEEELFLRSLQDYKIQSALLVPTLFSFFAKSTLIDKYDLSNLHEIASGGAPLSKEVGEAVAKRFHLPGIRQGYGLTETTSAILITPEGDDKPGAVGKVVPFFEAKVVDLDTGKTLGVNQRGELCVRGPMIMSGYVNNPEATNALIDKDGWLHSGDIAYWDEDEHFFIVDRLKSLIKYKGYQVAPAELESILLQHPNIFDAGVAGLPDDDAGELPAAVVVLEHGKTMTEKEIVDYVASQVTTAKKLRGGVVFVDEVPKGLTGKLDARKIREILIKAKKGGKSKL
A549 tox-2 – A549 cytotoxicity, Nrf2 inhibitor counterscreen; A549 ARE-Fluc cells, cytotoxicity counterscreen; 1,400 compounds, 2% hits; shares compounds with Nrf2 block; Potency, µM (highest dose often 46.1 µM), without a hit: at the top dose activity change, negative = cytotoxicity, usual class: inhibitors;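 further: cells exposed to compounds for 18 to 24 hours; on the % scale 0 is the no-effect control and ±100 the full control effect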
Nrf2 ARE inh – reduces Nrf2 ARE reporter signal in A549 cells | shares compounds with Nrf2 block | A549 ARE-firefly luciferase reporter, luminescence | Potency, µM (series often up to 46.1 µM), for the others: at the top dose activity change, negative = inhibition, usual class: inhibitors | 1,400 compounds, 74% hits | AID 720524; further: on the % scale 0 is the no-effect control and ±100 the full control effect; nearly all actives have a fitted effect of over 65% in size
* marks the source's active call; other numbers are inactive results; ! = a repeat was not active. The call rests on the fitted dose curve; in most records, active means well fitted curve in the direction sought with a large enough effect; inconclusive means small, poorly fitted or top-dose-only effect, or another doubt; inactive means no such curve, though single readings can be large; an effect the other way counts as inactive or inconclusive. Potency means the concentration at half of the fitted maximal effect.

How did O=C(NCc1nnc2n1CCN(C(=O)/C=C/c1ccccc1)CC2)c1cccc(F)c1 do in these assays?
S2 tox: inactive

Results for CCc1ccc(NC(=O)CN2C(=O)C(c3ccc(Cl)cc3)=NC23CCCCC3)cc1 ?
A549 tox-1: -12%; Nrf2 block: inconclusive; HepG2 tox: -14%

How did CCc1nc2ccccc2c(C(=O)OCC(=O)N2CC(C)OC(C)C2)c1C (stereo not given) do in these assays?
S2 tox: inactive; ATXN2 expr inh: 7%; A549 tox-1: -4%; TGFb SMAD3 inh: 5%; Nrf2 block: -15%; HepG2 tox: 4%

How did O=C(Nc1ccc(Cl)cc1)N1CCN(c2ccccc2)CC1 do in these assays?
S2 tox: inactive; ATXN2 expr inh: 5%; A549 tox-1: -6%; TGFb SMAD3 inh: -2%; Nrf2 block: -19%; HepG2 tox: 5%

How did CC(=NNC(=S)N1CCC1)c1ccccn1 do in these assays?
S2 tox: inconclusive; ATXN2 expr inh: 0.034µM*!; A549 tox-1: inconclusive; TGFb SMAD3 inh: inconclusive; Nrf2 block: 0.13µM*; HepG2 tox: -28%; FLuc enzyme inh: -18%; A549 tox-2: inconclusive; Nrf2 ARE inh: 0.65µM*

What do the screens show for `CSc1nc2nc3c(cc2c(=O)n1-c1ccccc1C)CCCC3`?
S2 tox: inconclusive; ATXN2 expr inh: inconclusive; A549 tox-1: inconclusive; TGFb SMAD3 inh: inconclusive; Nrf2 block: 5.8µM*; HepG2 tox: 17%; FLuc enzyme inh: 1%; A549 tox-2: -22%

How did COc1ccc(/C=C/C(=O)NC(=S)NCCc2ccc(OC)c(OC)c2)cc1 do in these assays?
S2 tox: inconclusive; ATXN2 expr inh: inconclusive; A549 tox-1: inconclusive; TGFb SMAD3 inh: 5.6µM*; Nrf2 block: 7.3µM*; HepG2 tox: 6.3µM*; FLuc enzyme inh: -4%; A549 tox-2: -13%; Nrf2 ARE inh: 5%

What do the screens show for `CCc1ccc(NC(=O)c2ccc(Cn3nc(N4CCN(c5ccccc5)CC4)ccc3=O)o2)cc1`?
A549 tox-1: inconclusive; TGFb SMAD3 inh: inconclusive; Nrf2 block: 5.2µM*; HepG2 tox: -36%; FLuc enzyme inh: inconclusive; A549 tox-2: -14%; Nrf2 ARE inh: 6.5µM*

How did Cc1ccc(-n2nc(C(=O)Nc3cccc(C#N)c3)c3c4ccccc4n(C)c3c2=O)cc1 do in these assays?
S2 tox: inactive; ATXN2 expr inh: 0%; A549 tox-1: inconclusive; TGFb SMAD3 inh: -8%; Nrf2 block: inconclusive; HepG2 tox: 9%

What do the screens show for `CCOc1ccc(CCN2C(=S)N([C@@H](Cc3ccccc3)CN3CCC[C@@H]3CN3C(=S)NC[C@@H]3Cc3ccc(O)cc3)C[C@@H]2CC(C)C)cc1`?
S2 tox: inactive; ATXN2 expr inh: -13%; TGFb SMAD3 inh: inconclusive; HepG2 tox: -9%

Results for O=C(Nc1nc(-c2ccccn2)cs1)c1cc(Cl)ccc1[N+](=O)[O-] ?
S2 tox: inactive; ATXN2 expr inh: 7.5µM*; A549 tox-1: inconclusive; TGFb SMAD3 inh: 11µM*; Nrf2 block: 4.1µM*; HepG2 tox: 6%; FLuc enzyme inh: 15µM*; A549 tox-2: -27%; Nrf2 ARE inh: 1.8µM*

How did OCCN1CCN(Cc2ccc3c(c2)CN(Cc2ccc4ccccc4c2)CCO3)CC1 do in these assays?
S2 tox: inactive

Results for Cc1ccc(S(=O)(=O)c2nnn3c2nc(NC2CCCCC2)c2sccc23)cc1 ?
A549 tox-1: -1%; TGFb SMAD3 inh: 57%; Nrf2 block: -17%; HepG2 tox: -18%

Results for CCC(O)C1CCN(C(=O)c2cc(COc3ccc4ncccc4c3)on2)CC1 (stereo not given) ?
S2 tox: inconclusive; ATXN2 expr inh: inconclusive; A549 tox-1: inconclusive; TGFb SMAD3 inh: -10%; Nrf2 block: 1.8µM*; HepG2 tox: -2%; FLuc enzyme inh: -19%; A549 tox-2: -11%; Nrf2 ARE inh: 1.5µM*

What do the screens show for `CC(=O)N1CCN(c2nc(CC(C)C)c3c(c2C#N)CCC3)CC1`?
S2 tox: inactive; ATXN2 expr inh: -12%; A549 tox-1: 1%; TGFb SMAD3 inh: -3%; Nrf2 block: -10%; HepG2 tox: -16%

How did COc1ccc(CN(C)C(=O)c2cccc(NC(=O)CC3SC(N4CCCCC4)=NC3=O)c2)c(OC)c1 (stereo not given) do in these assays?
S2 tox: inconclusive; ATXN2 expr inh: 20µM*; A549 tox-1: -26%; TGFb SMAD3 inh: -28%; Nrf2 block: 8.2µM*; HepG2 tox: -13%; FLuc enzyme inh: -19%; A549 tox-2: -16%; Nrf2 ARE inh: 6.5µM*

How did CC(NC(=O)Cc1ccc(NS(=O)(=O)c2cccc(C(F)(F)F)c2)cc1)c1ccccn1 (stereo not given) do in these assays?
S2 tox: inactive; ATXN2 expr inh: 5%; A549 tox-1: 3%; TGFb SMAD3 inh: 1%; Nrf2 block: -23%; HepG2 tox: -53%

How did Cc1ccc(-c2cn(-c3ccccc3)c3[n+]2CCCS3)cc1 do in these assays?
S2 tox: inactive; ATXN2 expr inh: inconclusive; A549 tox-1: inconclusive; TGFb SMAD3 inh: inconclusive; Nrf2 block: 4.6µM*; HepG2 tox: -7%; FLuc enzyme inh: 2%; A549 tox-2: -5%; Nrf2 ARE inh: 6.5µM*

How did O=C(O)CCC1(CCC(=O)O)CCCC(CCC(=O)O)(CCC(=O)O)C1=O do in these assays?
S2 tox: inactive; ATXN2 expr inh: 4%; A549 tox-1: -6%; TGFb SMAD3 inh: 7%; Nrf2 block: 4%; HepG2 tox: 2%

What do the screens show for `CC(=O)OCC(=O)C1(O)CCC2C3CCC4=CC(=O)CCC4(C)C3C(O)CC21C` (stereo not given)?
S2 tox: inactive; ATXN2 expr inh: 1%; A549 tox-1: -1%; TGFb SMAD3 inh: 5%; Nrf2 block: 0.15µM*; HepG2 tox: 4%; FLuc enzyme inh: 3%; A549 tox-2: -7%; Nrf2 ARE inh: 0.18µM*
